According to PubChem BioAssay AID463193 (University of Pittsburgh Molecular Library Screening Center, 2010):
Screen size: about 190,000 compounds; about 1,900 (1%) were called active.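 The calls were made as follows: active = percentage of spot-positive cells more than 3 SD above its plate mean, without a fluorescence outlier flag or 80% toxicity; inconclusive = no clear call, values can overlap the other calls; inactive = the rest.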 This excerpt belongs to a sample that is enriched for actives.

Test: GFP-LC3 puncta formation changes – imaging, high-content, MEF GFP-LC3, primary screen (AID 463193);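 as to % cells with GFP-LC3 spots: spot-positive cell cutoff set from DMSO-treated cells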
Conditions: autophagy, at 10 µM; % cells with GFP-LC3 spots: stronger effect = higher value; toxicity: measured here: cell loss, nuclei count

Row | Compound | % cells with GFP-LC3 spots | toxicity
1 | Cc1nc2ccccc2cc1O | 1.86% (inactive) | -9.74%
2 | CC(Sc1nc2ccccc2c(=O)n1Cc1ccco1)C(=O)c1ccccc1 (centres undefined) | 11.8% (inactive) | -5.88%
3 | O=C1/C(=C\c2ccsc2)NC(=S)N1c1ccccc1 | 0.432% (inactive) | 4.12%
4 | Cc1cccc(N=C2NC(=O)/C(=C/c3cn(C)c4ccccc34)S2)c1 | 2.55% (inactive) | 4.32%
5 | CN(c1ccccc1)S(=O)(=O)c1cc(C(=O)OCC(=O)N2CCN(C(=O)c3ccco3)CC2)ccc1Cl | 11.3% (active) | -3.57%
6 | CCN1C(=O)/C(=C\N2CCN(c3cccc(Cl)c3)CC2)SC1=S | 4.39% (active) | 13.1%
7 | O=C(NNC(=O)c1cc2c(s1)CCCC2)c1ccccc1 | 9.94% (inactive) | -13.8%
8 | CCN(CC(=O)NCCc1ccccc1)S(=O)(=O)c1ccccc1 | 12% (inactive) | 29.2%
9 | CCc1ccc2c(c1)C1(NN=C(c3ccccc3)S1)C(=O)N2 (centres undefined) | 24.9% (active) | 40.3%
10 | COC(=O)c1sc(N)c(C(=O)OC)c1COC(=O)CNS(=O)(=O)c1ccc(C)cc1 | 2.17% (inactive) | -4.43%
11 | COc1cc2c(cc1OC)CC1(CCCCC1)N=C2 | 0.564% (inactive) | -2.01%
12 | COCCN(CCOC)C(=S)Nc1ccccc1Cl | 8.84% (inactive) | -8.3%
13 | CCN1CCN(C(=O)c2ccc(CN(c3ccc(C)c(C)c3)S(C)(=O)=O)cc2)CC1 | 5.04% (inactive) | -26.7%
14 | CCC(=O)c1ccc(OCC(O)CN2CCN(c3cccc(C(F)(F)F)c3)CC2)cc1 (centres undefined) | 13.1% (active) | 8.02%
15 | Cc1cc([N+](=O)[O-])nn1Cc1ccc(F)cc1 | 11.8% (inactive) | 3.65%
16 | COc1ccc(OC)c(N=Cc2c(O)[nH]c3ccccc23)c1 | 30.3% (active) | 10.8%
17 | CCCOC(=O)c1[nH]c2c(c1C)C(=O)CC(c1cc(OC)c(OC)c(OC)c1)C2 (centres undefined) | 12.1% (inactive) | 15.9%
18 | COC(=O)c1ccc(NC(=O)c2cc(Cl)ccc2OC)cc1 | 0.193% (inactive) | -8.44%
19 | Cc1ccc(CC(=O)Nc2cccc(C#N)c2)cc1 | 1.19% (inactive) | -8.28%
20 | C=CCC(C(=O)c1ccccc1)[N+](C)(C)CC=C (centres undefined) | 2.53% (inactive) | -14.3%
21 | CC1=CC(=C(C#N)c2nc3ccccc3s2)C=C(C)N1c1ccc(F)cc1F | 27.8% (active) | 15.8%

Row | Compound | % cells with GFP-LC3 spots | toxicity
22 | COc1ccc(C2CC(c3ccc(C)cc3)Nc3nc(N)nn32)cc1 (centres undefined) | 17.9% (inactive) | -20.4%
23 | Cc1ccc(Cl)cc1N1CCN(C(=O)c2cccc3c(=O)c(C)c(-c4ccccc4)oc23)CC1 | 3.68% (inactive) | 9.69%
24 | CC1CC2=C(CC1/C=N/NC(N)=S)C(C)(C)CCC2 (centres undefined) | 39.4% (active) | 20%
25 | CC(Nc1nc(N2CCOCC2)nc2ccccc12)c1ccccc1 (centres undefined) | 0.846% (inactive) | 11.2%
26 | O=C(CCn1c(SCC(=O)c2ccccc2)nc2ccccc2c1=O)NCc1ccc(F)cc1 | 5.36% (inactive) | 4.33%
27 | COc1ccc(-c2nc(N)sc2C2(O)C(=O)Nc3c(Br)cc(F)cc32)cc1OC (centres undefined) | 1.66% (inactive) | -1.9%
28 | Cc1ccc(NC(=O)c2ccccn2)cc1S(=O)(=O)N1CCOCC1 | 7.19% (inactive) | 21.1%
29 | Cc1ccc(NC(=O)C(=O)NCc2ccc(/C=N/NC(=O)c3c(C)nc4cc(C)ccn34)o2)cc1 | 7.6% (inactive) | -9.46%
30 | C=CCNC(=O)CC12CC3CC(C1)CC(CC(=O)NCC=C)(C3)C2 | 23% (inactive) | 16.8%
31 | N#C/C(=C\C1=C(N2CCOCC2)C(=C\c2ccccc2)/CC1)C(=O)Nc1ccccc1F | 94.8% (active) | 9.15%
32 | CSc1nc(N)c(C#N)c(-c2ccccc2Cl)c1C#N | 1.32% (inactive) | 7.01%
33 | CCOC(=O)c1[nH]c2c(c1C)C(=O)CC(c1ccc(N(C)C)cc1)C2 (centres undefined) | 2.24% (inactive) | -7.4%
34 | CCOC(=O)C1=C(C)OC(N)=C(C#N)C1c1cncc(-c2ccc(F)cc2)c1 (centres undefined) | 6.18% (inactive) | 10.5%
35 | O=[N+]([O-])/C(N=Nc1ccccc1)=N\Nc1ccccc1 | 16.1% (inactive) | 8.32%
36 | N#Cc1c(-c2ccc(F)cc2)cc(C2CC2)nc1SCC(=O)c1cccs1 | 86.4% (active) | -1.55%
37 | Oc1c(CN2CCN(c3ccc(F)cc3)CC2)cc(Cl)c2cccnc12 | 52% (active) | 33.9%
38 | CCOC(=O)N1CC=C2C(C#N)=C(N)C(C#N)(C#N)[C@H](c3cccs3)[C@H]2C1 | 11.3% (inactive) | -6.29%
39 | O=C(Nc1cccc(F)c1)N1C2CCC1CC(O)(c1cccnc1)C2 (centres undefined) | 1.55% (inactive) | 2.7%
40 | CN(C)S(=O)(=O)N1CCN(c2ccc([N+](=O)[O-])cc2)CC1 | 20% (active) | 4.08%
41 | O=C(CN1C(=O)NC2(CCCC2)C1=O)NCC1CCCO1 (centres undefined) | 11.1% (inactive) | 7.52%
42 | CCOC(=O)c1cc(NC(=O)c2ccc(Cl)cc2)c(=O)oc1-c1ccccc1 | 15.9% (active) | -0.561%

Row | Compound | % cells with GFP-LC3 spots | toxicity
43 | CCCCS(=O)c1snnc1C (centres undefined) | 3.68% (inactive) | 1.95%
44 | CN=c1scc(-c2cc(OC)ccc2OC)n1/N=C/c1c(C)[nH]c2ccccc12 | 8.49% (inactive) | 3.61%
45 | O=C(Cn1cc2c(n1)CCCCC2)NCCN1CCOCC1 | 5.99% (inactive) | -2.07%
46 | Cc1c(/C=N\NC(=O)c2cc3ccccc3o2)c2ccccc2n1C | 7.46% (active) | 40.9%
47 | CCNC(=O)COc1cc(C)c(Br)c(C)c1 | 22.5% (inactive) | 9.49%
48 | N=c1c2c(-c3ccccc3)c(-c3ccccc3)n(Cc3ccccc3)c2ncn1CCCO | 32% (active) | 9.38%
49 | Cc1ccc(S(=O)(=O)N2CCCC2C(=O)OCc2nc3sc(C)c(C)c3c(=O)[nH]2)cc1 (centres undefined) | 7.41% (inactive) | 2.2%
50 | CC1=NN(C(=O)CCc2ccccc2O)C(O)(C(F)(F)F)C1 (centres undefined) | 3.31% (inactive) | -3.6%
51 | Cc1cccc(OCCNC(=S)NC(=O)c2cccnc2)c1 | 4.78% (inactive) | 1.96%
52 | C=CCOc1c(Br)cc(/C=N\n2nnnc2N)cc1OC | 6.77% (inactive) | 29%
53 | O=C(Nc1ccccc1C(=O)N1CCOCC1)c1ccc(Cl)cc1 | 1.74% (inactive) | 11.5%
54 | O=Cc1cn(Cc2ccccc2)nc1-c1cccnc1 | 0.945% (inactive) | 1.14%
55 | CC(C)NC(=O)NCCCCCCS(C)=O (centres undefined) | 22.5% (inactive) | 23.6%
56 | CC(=O)C1(C)N(O)C(C)(C)C(c2cccs2)=[N+]1[O-] (centres undefined) | 3.17% (inactive) | -3.76%
57 | CCc1nn(-c2cc(Oc3cccc4ccccc34)nc(-c3ccccc3)n2)c(N)c1C#N | 19.2% (active) | -18%
58 | CC1Cc2ccccc2N1C1=CC(=O)CC(C)(C)C1 (centres undefined) | 2.88% (inactive) | 3.93%
59 | O=C(O)CCN(Cc1ccccc1)S(=O)(=O)c1c(Cl)cccc1Cl | 1% (inactive) | 7.07%
60 | COc1ccc(C(=O)OCC(=O)NCC2CCCO2)cc1[N+](=O)[O-] (centres undefined) | 3.86% (inactive) | 1.61%
61 | CNc1nc2c(C)cccn2c(=O)c1C=Nc1ccc(OC)cc1 | 16.2% (inactive) | 19.6%
62 | C/C(Cc1ccccc1)=N\NC(=O)CNC(=O)c1cccc(Br)c1 | 6.35% (inactive) | 7.09%
63 | O=C(N/N=C/c1ccc(Br)o1)c1cncc(Br)c1 | 33.5% (inactive) | -0.407%

Row | Compound | % cells with GFP-LC3 spots | toxicity
64 | COc1ccc2c(c1)CCc1c(C(=O)Nc3c(C)n(C)n(-c4ccccc4)c3=O)noc1-2 | 10.1% (inactive) | 17.1%
65 | COc1ccccc1Nc1ncnc2c1oc1ccccc12 | 5.61% (inactive) | 1.55%
66 | CC1(C)C2CCC1(C)C(OC(=O)c1ccc(O)cc1)C2 (centres undefined) | 19.1% (inactive) | 2.39%
67 | CCN1C(=O)/C(=c2\s/c(=C3\Sc4ccccc4N3C)c(=O)n2C)N(C)C1=S | 1.17% (inactive) | 19.3%
68 | CC(C)[C@H](NC(=O)c1ccc(F)cc1)C(=O)OCC(=O)NC(=O)c1cccn1C | 10.6% (inactive) | -0.516%
69 | COCCN(Cc1nc(-c2ccc(C(F)(F)F)cc2)no1)C(C)C | 9.15% (inactive) | 9.9%
70 | CC(Nc1nc(N2CCN(CCO)CC2)nc2ccccc12)c1ccccc1 (centres undefined) | 30.9% (inactive) | 23.9%
71 | CCCc1[nH]nc2c1C(c1c(C)nn(-c3ccccc3)c1Cl)C(C#N)=C(N)O2 (centres undefined) | 16.1% (inactive) | 24.7%
72 | C=CCNC(=O)CCCOc1cccc(C)c1 | 10.7% (inactive) | 16.1%
73 | Cc1ccc(NC(=O)OCCNC(=O)c2ccncc2)cc1 | 5.3% (inactive) | 0.481%
74 | Cc1ccc(-n2c(O)c(C=Nc3ccc(S(=O)(=O)Nc4ncccn4)cc3)c3ccccc3c2=O)cc1C | 3.56% (inactive) | -8.78%
75 | Cc1ccc(C(=O)NCC2CCCO2)o1 (centres undefined) | 12.6% (inactive) | -1.73%
76 | COc1cc(CNc2ncn[nH]2)ccc1OCc1ccccc1C | 0.305% (inactive) | 8.6%
77 | COc1ccc(C(CC(=O)Nc2ccc(C)cc2)NC(=O)C(F)(F)F)cc1 (centres undefined) | 6.89% (inactive) | -5.77%
78 | C/C(=N/Nc1ccc(Cl)cc1)c1cnnc(-c2ccccc2)n1 | 45.6% (active) | -1.98%
79 | CC1(C)CC(=O)c2ccc(O)cc2O1 | 1.01% (inactive) | 7.65%
80 | O=C(Nc1ccc2oc(-c3ccc4ccccc4c3)nc2c1)c1cccs1 | 3.28% (active) | -13.1%
81 | O=C(CN1C(=O)C2C3CCC(C3)C2C1=O)Oc1ccc2ccccc2c1 (centres undefined) | 18.4% (active) | -20.7%
82 | COc1cccc2c(O)cc(=O)n(C)c12 | 6.52% (inactive) | 15.8%
